Rows were chosen to be rich in hits. Some 7.9% of all compounds tested hit in one or more screens of this group.
HCV inhibitor: HCV inhibition; hit rate 3.4% among 340,000; Potency, µM (highest dose often 41.8 µM), without a hit: at the highest dose activity change, negative = inhibition, hits mostly inhibitors; Huh7.5.1 HCVcc-Cre infection, luciferase reporter, 44 h; active = well fitted inhibition curve with a large enough effect; inconclusive = small, poorly fitted or top-dose-only effect, or another doubt; inactive = no such curve, though single readings can be large or run the other way; note: potency is the fitted concentration of half-maximal effect
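Reporter virus HCVcc-Cre (~0.5 moi) infects cells exposed to compound; seeding density 1,000 cells/well with 4 h settling beforehand. Luminescence, 15 sec read, taken 44 h post-infection following a 15 min RT substrate incubation.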
Marburg entry inh: inhibitors of Marburg virus binding or cell entry | hit rate 1.8% among 300,000 | Potency, µM (series often up to 37.8 µM), for the others: top-dose activity change, negative = inhibition, most hits filed as inhibitors | Marburg virus pseudotyped entry inhibition, cell reporter; calls by dose curve; tested in HEK293 cells; note: potency is the fitted concentration of half-maximal effect
FMDV antiviral: foot and mouth disease virus antiviral activity | hit rate 1.2% among 410,000 | Potency, µM (doses to about 57.9 µM), inactives show top-dose activity change, negative = inhibition, usual class: inhibitors | FMDV antiviral cell-based qHTS; calls by dose curve; tested in HEK293T cells; note: read-out not given here; potency is the fitted concentration of half-maximal effect; nearly all actives have a fitted effect of over 45% in size
LASV entry inh: Lassa virus entry inhibition. Lassa virus pseudotype entry inhibition, cell reporter. Potency, µM (titrated, usually from 37.9 µM), without a hit: at the highest dose activity change, negative = inhibition, most hits filed as inhibitors. hit rate 1.2% among 300,000. AID 540256; calls by dose curve; tested in HEK293 cells; note: potency is the fitted concentration of half-maximal effect; nearly all actives have a fitted effect of over 50% in size
HCMV antiviral: inhibitors of human cytomegalovirus | HFF cells, HCMV-luciferase reporter, 72 h; stronger effect = lower value | AID 1259415 | activity change, negative = inhibition, % at 57.5 µM | hit rate 4.5% among 410,000; in the data active = activity change below about -60%; inconclusive = no clear call, values can overlap the other calls; inactive = above about -39%
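Cell-based, HFFs, 1000 cells/well, 16 h 37C; cpds in DMSO + HCMV-luc, MOI 1 PFU/cell; 72 h 37C; OneGlo luminescence after 5 min RT; norm. to buffer vs Salinomycin 10uM.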
An asterisk follows results filed as active; u = inconclusive; x = no result shown; [ ] = remark or other dose. % is set by controls: 0 for no effect and ±100 for the full control effect.

SMILES	HCV inhibitor	Marburg entry inh	FMDV antiviral	LASV entry inh	HCMV antiviral
CN(CC(=O)Nc1ccccc1C(=O)NC1CC1)Cc1ccco1	3%	x	-14%	x	-16
COc1cc([C@H]2NC(=O)C[C@H]2C(=O)OCc2ccccc2)ccc1OC(C)C	x	x	x	x	-15
Cc1ccc(Cl)cc1N1CCN(CCNC(=O)Nc2ccc(Cl)cc2)CC1	x	u	u	18%[46.1 µM]	-90*
Oc1ccc(Nc2nccc3[nH]c(-c4cccc(F)c4)cc23)cc1	x	x	x	x	-9
C=CCn1c(C)cc(C2=NNC(=NCc3ccccc3)SC2)c1C	u	u	19%	u	31
CC(=O)n1cc([C@@H]2C=C(C(=O)N3CCN(Cc4ccccc4)CC3)O[C@H](OCc3ccc(CO)cc3)C2)c2ccccc21	u	x	u	x	-74*
COc1ccc(-c2cc(-c3ccccc3)[n+](C)c(-c3ccccc3)c2)cc1	u	6.3µM*	u	u	-101*
Oc1cc(NCc2ccc(F)cc2)cc2cccnc12	x	x	-2%	x	-93*
CN1CCCCCC1C(=O)N1CCC(N2CCC(C(=O)N3CCOCC3)CC2)CC1 (stereo not drawn)	12%	10%[46.1 µM]	-10%	-7%	-25
CCOC(=O)CC1c2nc3ccccc3cc2CN1C(=O)OCC (stereo not drawn)	x	x	u	x	-23
CN(C)c1ccc(CN(Cc2ccco2)C(=O)COc2ccc(F)cc2)cc1	x	u	0%	5.6µM*	-26
CCOC(=O)[C@]12Cc3cc(C)ccc3[C@H]1N(CCC(=O)OC)C(=O)c1ccccc12	x	x	14µM*	x	-110*
COc1ccc([N+](=O)[O-])cc1NC1C2CC3CC(C2)CC1C3 (stereo not drawn)	-14%	-5%	-17%	-18%	-35
O=C(NCc1ccccc1)C1CCN(c2ncnc3c2nc2n3CCCCC2)CC1	x	x	-8%	9%[46.1 µM]	-11
Cc1cc2c([nH]c3ccccc32)c2c1OC(C)(C)C=C2	-39%	x	56%	x	34
Cc1ccc(CN2CCC(CNC(=O)c3cc4ccc5cccnc5c4[nH]3)CC2)cc1	x	x	-29%	u	-106*
Oc1c(C(Nc2nccs2)c2ccc(C(F)(F)F)cc2)ccc2cccnc12 (stereo not drawn)	u	4.5µM*	u	u	0
COc1cc(C2CC(=O)C3=C(C2)Nc2ncnn2C3c2cccs2)cc(OC)c1OC (stereo not drawn)	0%	-4%[46.1 µM]	-10%	-13%[46.1 µM]	-8
COc1cccc(/C=N/NC(=O)CSCC(=O)Nc2ccccc2)c1O	25µM*	21µM*	15%	u	-93*
O=[N+]([O-])c1ncccc1OCc1ccccc1Br	-29%	27%[46.1 µM]	13%	2%[46.1 µM]	-26
O=C(CC1Oc2ccccc2NC1=O)NCc1ccccc1 (stereo not drawn)	-14%	x	-26%	x	-16
Cc1cc(C)nc(SC2=CS(=O)(=O)c3ccccc32)n1	-33%	4.5µM*	u	u	-6
CC(CCCN(C)C)C(Cc1ccccc1)c1ccccc1 (stereo not drawn)	u	u	-17%	u	-78*
CC(Oc1ccccc1)C(=O)Nc1nc(-c2ccncc2)cs1 (stereo not drawn)	3%	x	-1%	x	-19
COc1cccc(N2CCN(S(=O)(=O)c3ccc(-n4cnnn4)cc3)CC2)c1	8%	0%[46.1 µM]	-9%	-3%[46.1 µM]	-38
SMILES	HCV inhibitor	Marburg entry inh	FMDV antiviral	LASV entry inh	HCMV antiviral
COc1cccc(/C=N/NC(=O)c2cc3cc([N+](=O)[O-])ccc3s2)c1O	u	1.8µM*	-6%	u	-104*
COC(=O)c1ccc(CSc2ccccc2NC(=S)Nc2cccc(SC)c2)o1	x	x	30%	x	-18
CCCOc1ccc(NC(=O)CC2C(=O)Nc3ccccc3N2CC(=O)N2CCCC2)cc1 (stereo not drawn)	-12%	x	-11%	x	-60*
CN(C)S(=O)(=O)c1cc(NC(=O)CSc2nn(-c3ccc(Cl)cc3)c(=S)s2)ccc1Cl	6.3µM*	u	u	u	-85*
Cc1ccc(S(=O)c2ccc(NC(=O)C3CC3)cc2C#N)cc1 (stereo not drawn)	u	2%[46.1 µM]	u	u	-66*
O=C(Nc1ccn(Cc2c(F)c(F)cc(F)c2F)n1)c1ccc(COc2ccccc2Cl)cc1	13µM*	u	-16%	u	-71*
CC(=O)NC(=C(Cl)Cl)S(=O)(=O)c1ccccc1	u	10µM*	22µM*	u	-99*
CCCNC(=O)C(Cc1ccc(OC)cc1)NC(=O)c1ccc(Cl)cc1 (stereo not drawn)	1%	x	25%	x	-13
O=C(CSc1cn(CCNC(=O)c2ccccc2F)c2ccccc12)Nc1ccc(F)cc1	x	u	-18%	-8%[46.1 µM]	-8
COc1cc(C(=O)N(Cc2cc3ccc(C)cc3nc2N(C)C)C2CC2)cc(OC)c1OC	x	x	9%	x	x
O=C(/C=C/c1cccnc1)c1ccc(O)cc1	-15%	u	0%	18%[46.1 µM]	-88*
CN(C)CCCNc1cc(O)c2ncccc2c1	x	x	u	x	-78*
CC(C)Nc1ncnc2c1ncn2[C@H]1CN(Cc2ccc(-c3ccccc3)cc2)C[C@@H](CO)O1	x	x	u	x	-66*
CC(NCCCOc1cccc2ccccc12)c1ccccc1 (stereo not drawn)	u	x	-9%	x	-3
COc1ccc(-c2cc(O)cc(O)c2)cc1	-12%	-9%	-6%	-29%	122
COc1ccccc1NC(=O)Nc1ccc(F)c(F)c1	-2%	-20%[46.1 µM]	9%	-24%[46.1 µM]	-102*
OCCCNCc1cc2ccc(F)cc2nc1N1CCN(c2cccc(Cl)c2)CC1	x	x	0%	x	x
COCC(=O)n1nc(NCc2ccc(OC)cc2)nc1NCc1ccc(OC)cc1	11%	u	-13%	6%	10
COc1ccc(NC(=O)N2CCc3c([nH]c4ccc(OC)cc34)C2c2ccc(OC)cc2)cc1 (stereo not drawn)	x	x	-16%	u	u
COc1ccc(S[C@]2(c3nc(C)no3)CC(=O)N(S(=O)(=O)c3ccc(F)cc3)[C@@H]2c2ccc(OC)cc2)cc1	x	x	x	x	-18
Cc1cc(-c2ccccc2)nc(SCC(=O)N2CCCC2)n1	25µM*	u	-14%	-11%[46.1 µM]	u
O=C(OCC(=O)c1ccc(Cl)cc1Cl)c1ccc2c(c1)C(=O)N(c1cccc3ncccc13)C2=O	-1%	5%	-11%	-8%	39
c1ccc2c(NCCc3c[nH]c4ccccc34)c3ccccc3nc2c1	14µM*	x	u	x	u
CCN(CC)S(=O)(=O)c1ccc2c(c1)c(=O)c(C(=O)N1CCN(c3ccccc3OC)CC1)cn2C	x	9%[46.1 µM]	6%	-1%[46.1 µM]	-1
O=C(NCc1ccccc1)c1ccc(CN2CCC(Cc3ccccc3)CC2)cc1	10µM*	x	0%	x	-24
SMILES	HCV inhibitor	Marburg entry inh	FMDV antiviral	LASV entry inh	HCMV antiviral
COc1ccccc1C1CCCN1Cc1nc(-c2ccc(C)s2)oc1C (stereo not drawn)	u	u	-20%	3.5µM*	-99*
COc1cc2nc(NC(=O)c3ccccc3)sc(=O)c2cc1OC	-3%	x	-23%	x	3
CCCC[C@@H]1C=C(C(=O)O)[C@H](c2ccc(CC)cc2)N1S(=O)(=O)c1ccc(C)cc1	0.56µM*	x	-2%	x	10
Cc1ccc(/C(N)=N/OC(=O)c2ccc(C)cc2Cl)cc1	u	u	u	u	-79*
CC1=C(C(=O)O)N2C(=O)[C@@H](NC(=O)C(N)C3=CCC=CC3)[C@H]2SC1 (stereo partly drawn)	x	23%	x	0%	x
Cc1ccc(N(C)C(=O)c2ccc(CNc3c(N4CCC(C)CC4)c(=O)c3=O)cc2)cc1	-4%	-22%[46.1 µM]	-24%	1%	-31

From PubChem
